# Targets with a hit are over-represented here; the source holds about 8,800 in all. About 0.5% of all pairs of compound and target were hits. A number with no mark means an inactive call.
# Compound: Cn1cncc1[C@@](N)(c1ccc(Cl)cc1)c1ccc2c(c1)c(-c1cccc(Cl)c1)cc(=O)n2C [tipifarnib]
# Assay: log2 fold change, soluble protein after heating vs DMSO (PISA); higher = thermal stabilisation; K562 lysate, 10 uM; active = over 0.2 and 3.5 SD of the protein, either way, in both replicates (recomputed)
# In short: (§1)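 Values give the log-two fold change in thermal stability against solvent controls, from duplicates. Crude K562 extract at 1 mg/mL protein, made by dounce homogenisation in PBS pH 7.4 with 1 mM MgCl2, was treated with 10 μM compound for 30 min. After 3 min heating across 48°C-58°C, aliquots were pooled, adjusted to 0.5% NP-40 at 4°C and centrifuged at 21,000xg for 90 min. The supernatant was measured by TMTpro 16plex LC-MS/MS with channel sums equalised.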
# Sequence of UniProt P0C2W1 (P0C2W1 whole entry, looked up): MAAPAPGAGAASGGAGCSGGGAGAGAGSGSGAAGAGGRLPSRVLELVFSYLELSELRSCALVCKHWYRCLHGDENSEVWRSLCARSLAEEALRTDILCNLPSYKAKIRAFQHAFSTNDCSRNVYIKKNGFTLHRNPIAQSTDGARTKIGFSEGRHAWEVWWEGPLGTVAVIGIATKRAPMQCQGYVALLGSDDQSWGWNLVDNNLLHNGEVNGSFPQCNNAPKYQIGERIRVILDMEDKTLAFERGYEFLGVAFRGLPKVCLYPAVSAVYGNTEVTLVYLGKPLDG
# Sequence of UniProt Q9NYQ8 (Q9NYQ8 whole entry, looked up): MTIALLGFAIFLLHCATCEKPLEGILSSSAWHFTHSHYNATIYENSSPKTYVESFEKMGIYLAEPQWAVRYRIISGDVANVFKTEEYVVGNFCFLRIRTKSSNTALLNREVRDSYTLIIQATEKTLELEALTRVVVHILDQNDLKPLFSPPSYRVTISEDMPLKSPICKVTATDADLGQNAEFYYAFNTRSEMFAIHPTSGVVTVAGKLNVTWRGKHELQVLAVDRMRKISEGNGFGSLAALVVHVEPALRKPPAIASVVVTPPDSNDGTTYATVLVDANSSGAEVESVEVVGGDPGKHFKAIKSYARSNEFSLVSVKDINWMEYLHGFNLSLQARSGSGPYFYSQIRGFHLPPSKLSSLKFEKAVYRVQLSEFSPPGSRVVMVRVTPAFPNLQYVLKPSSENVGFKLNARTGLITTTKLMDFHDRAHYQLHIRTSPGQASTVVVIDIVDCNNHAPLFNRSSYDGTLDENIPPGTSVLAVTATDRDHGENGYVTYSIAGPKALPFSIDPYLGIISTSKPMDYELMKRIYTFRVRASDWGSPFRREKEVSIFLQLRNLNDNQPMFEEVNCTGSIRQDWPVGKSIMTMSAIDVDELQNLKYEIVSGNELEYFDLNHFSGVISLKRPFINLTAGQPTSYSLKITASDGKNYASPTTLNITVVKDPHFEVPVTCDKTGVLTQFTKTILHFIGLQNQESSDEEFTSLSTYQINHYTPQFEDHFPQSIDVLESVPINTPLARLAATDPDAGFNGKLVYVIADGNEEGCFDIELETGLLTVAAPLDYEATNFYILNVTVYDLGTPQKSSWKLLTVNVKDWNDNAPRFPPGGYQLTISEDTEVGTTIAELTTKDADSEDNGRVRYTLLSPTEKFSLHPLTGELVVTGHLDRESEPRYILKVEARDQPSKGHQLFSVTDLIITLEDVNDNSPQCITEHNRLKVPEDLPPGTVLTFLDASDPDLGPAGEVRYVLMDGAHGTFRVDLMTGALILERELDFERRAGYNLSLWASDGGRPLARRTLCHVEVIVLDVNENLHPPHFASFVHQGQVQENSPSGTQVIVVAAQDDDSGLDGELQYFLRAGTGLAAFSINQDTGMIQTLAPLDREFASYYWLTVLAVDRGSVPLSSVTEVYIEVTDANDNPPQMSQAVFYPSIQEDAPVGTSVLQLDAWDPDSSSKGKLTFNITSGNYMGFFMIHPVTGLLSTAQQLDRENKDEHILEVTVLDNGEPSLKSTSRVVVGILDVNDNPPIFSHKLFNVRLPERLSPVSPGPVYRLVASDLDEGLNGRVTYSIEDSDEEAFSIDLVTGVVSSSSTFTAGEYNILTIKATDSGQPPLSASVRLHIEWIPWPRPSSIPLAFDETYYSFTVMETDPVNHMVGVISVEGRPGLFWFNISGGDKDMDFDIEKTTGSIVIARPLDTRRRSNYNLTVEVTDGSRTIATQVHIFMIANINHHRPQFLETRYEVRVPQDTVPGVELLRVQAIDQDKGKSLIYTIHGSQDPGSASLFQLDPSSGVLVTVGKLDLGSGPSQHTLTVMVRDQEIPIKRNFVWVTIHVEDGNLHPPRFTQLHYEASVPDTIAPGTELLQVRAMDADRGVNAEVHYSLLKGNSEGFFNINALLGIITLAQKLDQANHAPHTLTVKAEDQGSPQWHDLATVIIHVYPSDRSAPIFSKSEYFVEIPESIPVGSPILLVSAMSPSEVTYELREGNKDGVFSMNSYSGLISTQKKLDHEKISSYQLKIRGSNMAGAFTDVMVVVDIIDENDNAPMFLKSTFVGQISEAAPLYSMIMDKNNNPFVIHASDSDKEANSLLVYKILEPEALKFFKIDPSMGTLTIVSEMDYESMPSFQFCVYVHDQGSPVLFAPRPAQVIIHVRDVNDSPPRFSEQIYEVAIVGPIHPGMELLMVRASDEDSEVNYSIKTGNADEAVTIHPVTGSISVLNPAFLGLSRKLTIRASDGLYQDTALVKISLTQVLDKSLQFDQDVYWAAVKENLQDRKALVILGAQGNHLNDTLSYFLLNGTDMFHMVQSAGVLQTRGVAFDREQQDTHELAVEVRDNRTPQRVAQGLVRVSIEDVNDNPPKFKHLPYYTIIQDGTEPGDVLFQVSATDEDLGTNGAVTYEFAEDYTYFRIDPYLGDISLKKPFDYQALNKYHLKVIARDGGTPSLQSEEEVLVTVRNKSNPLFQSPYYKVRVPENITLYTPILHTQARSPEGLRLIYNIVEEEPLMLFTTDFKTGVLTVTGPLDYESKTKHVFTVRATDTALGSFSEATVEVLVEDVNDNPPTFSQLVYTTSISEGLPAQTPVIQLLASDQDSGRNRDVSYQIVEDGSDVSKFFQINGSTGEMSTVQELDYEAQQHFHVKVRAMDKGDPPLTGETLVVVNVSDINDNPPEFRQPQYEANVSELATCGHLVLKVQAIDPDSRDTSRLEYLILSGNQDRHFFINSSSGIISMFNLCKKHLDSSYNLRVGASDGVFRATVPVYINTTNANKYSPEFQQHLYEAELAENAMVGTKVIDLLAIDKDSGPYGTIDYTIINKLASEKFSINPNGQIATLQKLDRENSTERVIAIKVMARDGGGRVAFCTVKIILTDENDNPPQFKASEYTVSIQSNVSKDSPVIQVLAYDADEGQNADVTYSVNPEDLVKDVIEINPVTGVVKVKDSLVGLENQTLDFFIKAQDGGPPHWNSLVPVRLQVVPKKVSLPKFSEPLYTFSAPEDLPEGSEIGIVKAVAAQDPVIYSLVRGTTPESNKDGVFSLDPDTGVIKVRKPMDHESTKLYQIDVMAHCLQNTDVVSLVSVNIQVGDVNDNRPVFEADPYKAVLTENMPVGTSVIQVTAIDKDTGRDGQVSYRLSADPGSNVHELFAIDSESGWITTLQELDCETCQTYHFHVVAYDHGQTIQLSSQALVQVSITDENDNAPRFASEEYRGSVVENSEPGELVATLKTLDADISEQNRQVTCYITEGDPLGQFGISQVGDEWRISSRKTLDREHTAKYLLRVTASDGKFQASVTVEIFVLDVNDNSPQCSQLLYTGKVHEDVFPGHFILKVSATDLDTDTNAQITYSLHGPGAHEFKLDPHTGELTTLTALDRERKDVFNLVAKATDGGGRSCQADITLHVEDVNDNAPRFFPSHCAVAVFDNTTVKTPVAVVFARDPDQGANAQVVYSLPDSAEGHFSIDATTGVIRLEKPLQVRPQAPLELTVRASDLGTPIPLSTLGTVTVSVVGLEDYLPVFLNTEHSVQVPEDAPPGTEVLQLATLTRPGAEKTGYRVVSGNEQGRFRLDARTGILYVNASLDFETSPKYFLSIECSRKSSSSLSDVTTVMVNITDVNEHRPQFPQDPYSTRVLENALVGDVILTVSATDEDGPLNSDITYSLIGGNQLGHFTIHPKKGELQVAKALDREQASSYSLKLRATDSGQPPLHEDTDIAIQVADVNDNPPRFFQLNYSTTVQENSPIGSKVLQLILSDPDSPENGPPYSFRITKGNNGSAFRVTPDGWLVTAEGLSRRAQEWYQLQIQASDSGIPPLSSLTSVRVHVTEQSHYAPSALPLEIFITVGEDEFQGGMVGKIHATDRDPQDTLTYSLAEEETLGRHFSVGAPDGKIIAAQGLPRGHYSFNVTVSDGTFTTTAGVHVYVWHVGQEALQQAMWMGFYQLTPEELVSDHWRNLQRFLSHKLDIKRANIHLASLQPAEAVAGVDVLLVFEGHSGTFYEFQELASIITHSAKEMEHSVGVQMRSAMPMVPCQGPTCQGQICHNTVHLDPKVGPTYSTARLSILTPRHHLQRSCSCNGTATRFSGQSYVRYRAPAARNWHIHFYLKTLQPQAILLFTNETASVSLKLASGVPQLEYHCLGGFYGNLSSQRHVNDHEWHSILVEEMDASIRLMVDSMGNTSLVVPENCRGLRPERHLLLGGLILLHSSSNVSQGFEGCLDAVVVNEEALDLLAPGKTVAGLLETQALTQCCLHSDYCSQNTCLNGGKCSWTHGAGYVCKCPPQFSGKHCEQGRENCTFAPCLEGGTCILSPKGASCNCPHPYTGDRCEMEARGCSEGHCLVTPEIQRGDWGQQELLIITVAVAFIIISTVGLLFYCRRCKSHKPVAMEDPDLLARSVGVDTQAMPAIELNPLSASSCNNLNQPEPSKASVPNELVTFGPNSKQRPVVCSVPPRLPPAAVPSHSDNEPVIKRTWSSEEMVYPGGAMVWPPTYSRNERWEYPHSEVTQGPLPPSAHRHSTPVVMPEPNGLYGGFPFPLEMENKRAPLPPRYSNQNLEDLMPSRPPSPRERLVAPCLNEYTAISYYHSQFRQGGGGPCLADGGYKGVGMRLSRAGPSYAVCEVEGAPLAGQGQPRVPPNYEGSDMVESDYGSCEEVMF
# Sequence of UniProt Q8NCA5 (Q8NCA5 whole entry, looked up): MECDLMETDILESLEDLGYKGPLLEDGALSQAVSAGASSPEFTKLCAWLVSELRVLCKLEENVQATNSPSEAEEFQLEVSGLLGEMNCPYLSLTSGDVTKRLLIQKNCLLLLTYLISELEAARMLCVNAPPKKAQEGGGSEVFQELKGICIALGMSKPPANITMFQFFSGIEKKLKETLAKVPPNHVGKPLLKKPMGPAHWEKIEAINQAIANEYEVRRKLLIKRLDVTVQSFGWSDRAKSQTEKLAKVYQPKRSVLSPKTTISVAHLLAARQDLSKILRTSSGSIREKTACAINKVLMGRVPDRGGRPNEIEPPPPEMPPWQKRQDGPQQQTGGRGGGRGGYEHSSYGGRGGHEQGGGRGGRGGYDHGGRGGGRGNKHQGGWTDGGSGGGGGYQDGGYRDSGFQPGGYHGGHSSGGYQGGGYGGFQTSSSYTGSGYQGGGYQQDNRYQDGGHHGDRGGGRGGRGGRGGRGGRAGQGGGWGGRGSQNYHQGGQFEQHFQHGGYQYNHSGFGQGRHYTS
row,Target,log2 fold change
1,GCA (UniProt P28676),-0.141
2,GAA (UniProt P10253),-0.336
3,EID1 (UniProt Q9Y6B2),0.021
4,"FBRSL1, A0A3B3IRR3",-0.073
5,GART (UniProt C9JZG2),-0.101
6,FOXJ2 (UniProt Q9P0K8),-0.293
7,EPB41 isoform 4 (UniProt P11171),0.036
8,EIF2AK3 (UniProt Q9NZJ5),-0.088
9,FAM98A (UniProt Q8NCA5),0.009
10,FNDC3A (UniProt Q9Y2H6),-0.064
11,DUSP22 isoform 2 (UniProt Q9NRW4),0.038
12,DTL (UniProt Q9NZJ0),0.036
13,EPN2 (UniProt I3L356),0.238
14,EIF3I (UniProt Q5TFK1),-0.511
15,FAT2 (UniProt Q9NYQ8),-0.028
16,FBXO45 (UniProt P0C2W1),-0.011
17,"EIF2B5, A0A3B3ITK8",0.313
18,FAM53B (UniProt Q14153),-0.013

# Compound: NC(=O)Nc1cc(-c2cccc(F)c2)sc1C(=O)N[C@H]1CCCNC1
# Assay: as above
# In short: as §1
row,Target,log2 fold change
1,GC isoform 3 (UniProt P02774),-0.076
2,EXO5 (UniProt Q9H790),-0.071
3,GAA (UniProt P10253),0.007
4,DYNC1I2 isoform 2 (UniProt Q13409),0.024
5,"FBRSL1, A0A3B3IRR3",0.029
6,GABPB1 isoform 3 (UniProt Q06547),-0.012
7,FAT1 (UniProt Q14517),-0.105
8,GART (UniProt C9JZG2),-0.02
9,EPB41 isoform 4 (UniProt P11171),0.053
10,EWSR1 (UniProt H7BY36),0.118
11,FAM204A (UniProt Q9H8W3),0.069
12,FYN (UniProt P06241),-0.029
13,FAM98A (UniProt Q8NCA5),-0.004
14,GDE1 (UniProt Q9NZC3),0.029
15,FNDC3A (UniProt Q9Y2H6),0.059
16,DTL (UniProt Q9NZJ0),0.025
17,DYRK1A isoform 2 (UniProt Q13627),0.139
18,FAT2 (UniProt Q9NYQ8),0.36
19,FAM111A (UniProt Q96PZ2),0.039
20,FBXO45 (UniProt P0C2W1),0.008
21,FAM53B (UniProt Q14153),0.093
